# From PubChem
# Rows were chosen to be rich in hits. Some 1.7% of all compounds tested hit in one or more screens of this group.
# LYPLA1 inh – LYPLA1 (human) inhibition in PME1 counter-screen. inhibition, % at 5.9 µM. hit rate 0.16% among 320,000. AID 2174. recombinant LYPLA1, FP-Rh probe fluorescence polarization. O75608;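 active = inhibition above the mean of all tested compounds plus 3 SD, set per campaign, cut at about 14% in these data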;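 note: inhibitors block serine hydrolase probe labeling of LYPLA1 so polarization falls; 0% = enzyme with DMSO and 100% = wells lacking LYPLA1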
# Target sequence (O75608 whole entry, looked up): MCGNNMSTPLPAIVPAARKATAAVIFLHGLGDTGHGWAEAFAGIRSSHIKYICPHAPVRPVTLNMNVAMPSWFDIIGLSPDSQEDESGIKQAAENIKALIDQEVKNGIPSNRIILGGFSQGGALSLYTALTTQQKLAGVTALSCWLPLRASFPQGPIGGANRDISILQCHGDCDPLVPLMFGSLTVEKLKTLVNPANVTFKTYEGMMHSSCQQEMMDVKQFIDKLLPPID
# LYPLA2 inh – counter-screen for PME1 inhibitors: inhibitors of human LYPLA2; recombinant LYPLA2, FP-Rh probe fluorescence polarization; inhibition, % at 5.9 µM; hit rate 0.38% among 320,000; AID 2177;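 active = inhibition above the screen-wide mean plus 3 SD, limit set per campaign, cut at about 26% in these data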;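 note: 0% = LYPLA2 with DMSO and 100% = wells lacking LYPLA2 enzyme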
# Target sequence (O95372 whole entry, looked up): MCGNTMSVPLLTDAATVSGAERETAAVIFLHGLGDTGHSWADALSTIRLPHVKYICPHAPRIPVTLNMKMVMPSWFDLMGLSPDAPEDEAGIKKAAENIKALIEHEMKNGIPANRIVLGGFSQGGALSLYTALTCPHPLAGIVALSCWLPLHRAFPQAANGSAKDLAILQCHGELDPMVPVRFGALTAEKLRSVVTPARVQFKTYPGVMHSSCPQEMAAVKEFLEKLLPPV
# PME-1 inh – blocks human protein phosphatase methylesterase 1 | recombinant PME-1, FP-Rh probe fluorescence polarization | inhibition, % at 5.9 µM | Q9Y570 | AID 2130 | hit rate 0.53% among 320,000;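 active = inhibition above the campaign mean of all compounds plus 3 SD, cut at about 26% in these data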;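 note: competitive labeling of PME-1 active site by serine hydrolase directed probe; 0% = PME-1 with DMSO and 100% = wells lacking PME-1 enzyme; inhibitors block probe labeling so polarization falls and inhibition rises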
# GSTO1 counter – counter-screen for RBBP9 inhibitors: inhibitors of human GSTO1 | inhibition, % at 5.96 µM | recombinant GSTO1, activity-based probe fluorescence polarization | hit rate 1.1% among 300,000 | P78417;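 active = inhibition above the campaign mean inhibition plus 3 SD, cut at about 35% in these data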;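 note: 0% = GSTO1-1 with DMSO and 100% = wells lacking GSTO1-1 enzyme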
# Target sequence (P78417 whole entry, looked up): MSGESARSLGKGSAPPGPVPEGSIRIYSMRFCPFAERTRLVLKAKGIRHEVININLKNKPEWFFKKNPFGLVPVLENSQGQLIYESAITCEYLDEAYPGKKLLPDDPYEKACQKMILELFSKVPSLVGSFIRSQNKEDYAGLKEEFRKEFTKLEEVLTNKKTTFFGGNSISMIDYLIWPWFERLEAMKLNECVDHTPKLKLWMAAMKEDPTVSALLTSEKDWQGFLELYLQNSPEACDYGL
# Fam108B counter – Fam108B inhibition, counter-screen for RBBP9 inhibitors; recombinant Fam108B, FP-Rh probe fluorescence polarization; hit rate 0.33% among 300,000; AID 1947; inhibition, % at 9.51 µM;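 active = inhibition above the screen mean inhibition plus 3 SD, computed separately per campaign, cut at about 18% in these data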;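 note: inhibitors lower polarization as less probe binds the enzyme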
# PAD4 inh – PAD4 (human) enzyme inhibition; Q9UM07; recombinant PAD4, RCA probe fluorescence polarization; inhibition, % at 6.36 µM; hit rate 0.41% among 330,000;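 active = percent inhibition above a cutoff equal to the mean of all tested compounds plus 3 SD, cut at about 15% in these data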;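 note: 0% = PAD4 with RCA probe and DMSO and 100% = probe without PAD4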
# Fam108b confirm – confirmation of mouse Fam108b serine hydrolase inhibitors | shares compounds with Fam108B counter | recombinant Fam108b, FP-Rh probe fluorescence polarization | inhibition, % at 9.51 µM | hit rate 44% among 930 | AID 1978;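 active = inhibition above a limit from the primary screen, the mean over all compounds plus 3 SD, cut at about 19% in these data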;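 note: 0% = median of active Fam108b wells and 100% = catalytically dead S170A mutant; inhibitors free the probe so polarization falls as inhibition rises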
# Fam108b ABPP HTS – mouse ABHD17B inhibition. AID 588649. hit rate 44% among 260. shares compounds with Fam108B counter. inhibition, % at 20 µM. recombinant Fam108b, gel-based ABPP, fluorophosphonate probe; in the data active = inhibition above about 40%
# GSTO1 inh conf – confirmation of human GSTO1 inhibitors; recombinant GSTO1, probe fluorescence polarization; inhibition, % at 5.96 µM; shares compounds with GSTO1 counter; hit rate 54% among 2,400;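 active = inhibition above the primary screen's cutoff, its mean inhibition plus 3 SD, cut at about 35% in these data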;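 note: loss of polarization as inhibitors block binding of rhodamine sulfonate ester activity probe; 0% = GSTO1 with DMSO and 100% = wells lacking GSTO1 enzyme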
# LYPLA1 confirm – LYPLA1 (human) inhibition, confirmation counter-screen; shares compounds with LYPLA1 inh; recombinant LYPLA1, FP-Rh probe fluorescence polarization; inhibition, % at 5.9 µM; hit rate 69% among 480; AID 2233;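 active = mean inhibition across replicates above the hit cutoff set in the primary screen, cut at about 15% in these data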;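 note: loss of FP-Rh probe labeling of LYPLA1 seen as lower polarization; 0% = LYPLA1 with DMSO and 100% = wells lacking LYPLA1 enzyme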
# LYPLA2 confirm – counter-screen for PME1 inhibitors: confirmation of human LYPLA2 inhibitors | shares compounds with LYPLA2 inh | recombinant LYPLA2, FP-Rh probe fluorescence polarization | inhibition, % at 5.9 µM | hit rate 72% among 1,100;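 active = mean inhibition across replicates above the hit cutoff set in the primary screen, cut at about 26% in these data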;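 note: blocked labeling of the enzyme by serine hydrolase FP-Rh probe lowers polarization; 0% = enzyme with DMSO and 100% = wells lacking LYPLA2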
# * = called active by the depositor; . = not tested or not shown.
SMILES,LYPLA1 inh,LYPLA2 inh,PME-1 inh,GSTO1 counter,Fam108B counter,PAD4 inh,Fam108b confirm,GSTO1 inh conf,others
O=c1cc(-c2ccc(O)c(-c3c(O)cc(O)c4c(=O)cc(-c5ccc(O)cc5)oc34)c2)oc2cc(O)cc(O)c12,-22,-35,5,0,44*,-4,41*,.,Fam108b ABPP HTS=75*
COc1ccccc1OCCn1cc(/C=N/n2cnnc2)c2ccccc21,-2,2,-3,-5,-7,-8,.,.,
O=C(COC(=O)c1ccc([N+](=O)[O-])s1)Nc1ccc(Cl)cn1,-2,5,3,30,9,-15,.,.,
N#Cc1c(SCC(=O)Nc2nncs2)sc2c(O)cc(=O)[nH]c12,-8,-2,-35,51*,32*,-14,6,63*,
CC(C)c1nc(C(=O)N2CCCC(CCC(=O)N(C)CCc3ccccn3)C2)cs1 (centres undefined),0,5,0,7,3,-2,.,.,
O=C1NC(=Nc2ccccc2Cl)S/C1=C\c1cc([N+](=O)[O-])ccc1O,27*,4,-19,-37,33*,-11,42*,.,Fam108b ABPP HTS=30;LYPLA1 confirm=31*
Cc1cccc(Nc2nc(N)nc(CN3CCC(C(N)=O)CC3)n2)c1C,-2,3,-4,1,8,-2,.,.,
CN(C)c1ccc(/C=C(\C#N)C(=O)NCc2ccco2)cc1,22*,25,18,14,29*,11,-8,.,LYPLA1 confirm=14
Cn1c2ccsc2c2ncn(Cc3ccccc3F)c(=O)c21,.,.,.,.,.,1,.,.,
Cc1occc1C(=O)NCc1ccc(C(=O)O)o1,1,2,2,-5,4,5,.,.,
CCn1c(C2CCN(S(=O)(=O)c3ccc(OC)cc3)CC2)n[nH]c1=S,-3,-2,-3,3,11,2,.,.,
Nc1ccc(N2CCCCC2)c2nonc12,79*,90*,34*,92*,67*,69*,-4,62*,LYPLA1 confirm=4;LYPLA2 confirm=0
CCOc1ccccc1/C=C/c1onc(C)c1S(=O)(=O)N1CCC(C(=O)N2CCCCCC2)CC1,-5,-7,-4,-9,-7,3,.,.,
Nc1c(C(=O)NC2CC2)sc2nc3c(c(-c4ccco4)c12)CC/C3=C/c1ccco1,-9,2,10,62*,33*,-13,14,37*,
COC1=CC(=O)C(O)=C(CCCCCCC/C=C/CCCCCCCC2=C(O)C(=O)C=C(OC)C2=O)C1=O,56*,51*,22,91*,47*,6,52*,90*,LYPLA1 confirm=72*;LYPLA2 confirm=36*
Nc1nnc(SCc2c(F)cccc2Cl)s1,3,3,2,-3,-3,-1,.,.,
COc1ccc2nc(N3C(=O)/C(=C/c4ccccc4)NC3=S)sc2c1,4,-3,58*,42*,20*,-15,22*,56*,
CC(=O)Nc1ccc(NC2=CC(=NS(=O)(=O)c3cccs3)c3ccccc3C2=O)cc1,.,.,.,.,.,.,.,.,Fam108b ABPP HTS=20
Nc1c(N2CCCC2)cc(Cl)c2nonc12,72*,72*,31*,95*,54*,7,42*,49*,Fam108b ABPP HTS=0;LYPLA1 confirm=0;LYPLA2 confirm=-1
O=C(c1ccc(S(=O)(=O)N2CCOCC2)cc1)N1CCN(c2cccc(Cl)c2)CC1,-7,4,6,7,0,3,.,.,
Cc1cc(C)n(-c2cc(O)c(-n3nc(C)cc3C)cc2O)n1,-2,-1,3,47*,4,-6,.,3,
CN1/C(=C\C=C2/C(=O)Oc3ccccc3C2=O)C(C)(C)c2ccccc21,51*,-213,-186,-103,139*,-8,-132,.,LYPLA1 confirm=-60
CCOC(=O)N1CCC(=C2c3ccc(Cl)cc3CCc3cccnc32)CC1,0,-2,-5,3,-5,-1,.,.,
COC(=O)CCCC1=CC2=C(c3ccccc3)C(=O)C(C)(OC(=O)C3CCCC3)C(=O)C2=CN1Cc1ccco1 (centres undefined),1,1,4,21,-2,-10,.,.,
COC(=O)CCC(=O)OC1(C)C(=O)C=C2C=C(C3CC3)N(c3ccccc3)C=C2C1=O (centres undefined),-1,0,3,30,0,11,.,.,
SMILES,LYPLA1 inh,LYPLA2 inh,PME-1 inh,GSTO1 counter,Fam108B counter,PAD4 inh,Fam108b confirm,GSTO1 inh conf,others
CCCCCCC1CC(CCC(=O)Nc2ccc([N+](=O)[O-])cc2)C(=O)O1 (centres undefined),-1,14,-1,-4,2,-3,.,.,
Cn1c(O)c(/C=N/NC(=O)c2cc3ccccc3cc2O)c2ccccc21,15*,3,70*,16,36*,1,31*,.,LYPLA1 confirm=16*
COc1ccc(Cl)cc1Nc1nc(-c2sc(NC(=O)c3ccco3)nc2C)cs1,-17,-22,12,1,19*,-1,6,.,
COC(=O)CSc1nnc(-c2sc3ccccc3c2Cl)o1,0,8,2,1,0,-3,.,.,
O=C1c2c(O)cccc2Cc2cccc(O)c21,-20,2,37*,45*,22*,-7,43*,6,
CN(C)C(CNC1CC(C)(C)NC(C)(C)C1)c1cccc(F)c1 (centres undefined),-2,0,0,2,2,0,.,.,
Cc1ccccc1Nc1cc2ccccc2c(=O)[nH]1,1,6,16,74*,21*,59*,19*,45*,
CCCCC(=O)OCC(=O)Nc1ccc(C)c(F)c1,-2,-2,-3,1,3,0,.,.,
Cc1c(C(=O)N(Cc2ccccc2)C(C)C)oc2ccc(S(=O)(=O)N3CCOCC3)cc12,4,11,-1,-6,5,2,.,.,
CCOc1ccc2nc(N3C(=O)/C(=C/c4ccccc4)NC3=S)sc2c1,6,-6,23,59*,20*,3,12,55*,
CC1=CN2C(=N)/C(=C/c3ccc([N+](=O)[O-])o3)C(=O)N=C2S1,17*,23,33*,13,19*,-23,2,.,LYPLA1 confirm=-3
COc1cccc(N=C2NC(=O)/C(=C/c3cc([N+](=O)[O-])ccc3O)S2)c1,17*,-1,-7,13,19*,-5,15,.,LYPLA1 confirm=41*
